Data reported in PubChem BioAssay (NCI).
About 79,000 compounds went through this panel and 15% of them were active in at least one assay; those are over-represented in the sample as a whole. Activity calls are given as the source filed them. No stated cut-off is given here; in the data, active means growth inhibition above about 70%; inactive means the rest.

Assays:
[1] = NCI Yeast Anticancer Drug Screen. Data for the rad52 strain (AID 147);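 further: 0% = growth of vehicle-treated control cultures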; conditions: S. cerevisiae rad52 mutant growth inhibition, stronger effect = higher value
Summary of the method: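 Here a repair-compromised yeast strain receives each compound; its growth is then quantified and normalised to vehicle-only controls.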

[2] = NCI Yeast Anticancer Drug Screen. Data for the wt1 strain (AID 149);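 further: 0% = growth of vehicle-treated wt1 cultures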; conditions: S. cerevisiae wt1 strain (SPY 50644) growth inhibition, stronger effect = higher value
Summary of the method: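 Readout: yeast growth inhibition, normalised to vehicle controls, in the wt1 strain exposed to test compounds.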

[3] = NCI Yeast Anticancer Drug Screen. Data for the rad50EPP+ strain (AID 151);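 further: 0% = growth of vehicle-treated control cultures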; conditions: S. cerevisiae rad50 mutant strain, stronger effect = higher value
Summary of the method: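 Read-out is yeast growth inhibition relative to vehicle; cells used were the rad50EPP+ strain.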

[4] = NCI Yeast Anticancer Drug Screen. Data for the mgt1 strain (AID 153); conditions: S. cerevisiae mgt1 mutant growth inhibition, stronger effect = higher value
Summary of the method: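 Measured: inhibition of mgt1 yeast growth by compound, normalized to vehicle-treated cultures.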

[5] = NCI Yeast Anticancer Drug Screen. Data for the rad50 strain (AID 155);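 further: 0% = growth of vehicle-only cultures of the same strain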; conditions: S. cerevisiae rad50 strain growth inhibition, stronger effect = higher value
Summary of the method: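 Compounds were tested on a yeast strain with an engineered DNA damage repair alteration; the reported value is growth inhibition normalised to vehicle treatment.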

[6] = NCI Yeast Anticancer Drug Screen. Data for the mec2-1 strain (AID 157); conditions: S. cerevisiae mec2-1 strain, stronger effect = higher value
Summary of the method: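 Using mec2-1 yeast: add compound, measure growth, express inhibition versus vehicle-treated cultures.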

[7] = NCI Yeast Anticancer Drug Screen. Data for the rad14 strain (AID 159);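 further: 0% = growth of vehicle-treated control cultures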; conditions: S. cerevisiae rad14 strain growth inhibition, stronger effect = higher value
Summary of the method: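 Compound-treated yeast with a defined DNA-repair lesion; growth inhibition normalised to vehicle-treated cultures.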

[8] = NCI Yeast Anticancer Drug Screen. Data for the sgs1 mgt1 strain (AID 161);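 further: 0% = growth of cultures given vehicle only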; conditions: S. cerevisiae sgs1 mgt1 strain, stronger effect = higher value
Summary of the method: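 Compounds are added to genetically altered yeast, and growth is compared with cultures given vehicle alone to give percent inhibition.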

[9] = NCI Yeast Anticancer Drug Screen. Data for the CLN2oe strain (AID 163);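 further: 0% = growth of vehicle-only control cultures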; conditions: S. cerevisiae CLN2oe strain, stronger effect = higher value
Summary of the method: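 Whole-cell yeast growth assay. A strain engineered for altered cell-cycle control received compound, and inhibition relative to vehicle-treated cultures was recorded.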

[10] = NCI Yeast Anticancer Drug Screen. Data for the cln2 rad14 strain (AID 165);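 further: 0% = growth equal to vehicle treated cultures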; conditions: S. cerevisiae cln2 rad14 strain, stronger effect = higher value
Summary of the method: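 Yeast strain cln2 rad14, bearing defects in cell cycle control and DNA repair, serves as the test system; values reflect growth inhibition compared with vehicle.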

[11] = NCI Yeast Anticancer Drug Screen. Data for the bub3 strain (AID 167); conditions: S. cerevisiae bub3 mutant strain, stronger effect = higher value
Summary of the method: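 Growth of a checkpoint-deficient yeast mutant is measured after compound exposure. Values represent inhibition relative to vehicle.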

[12] = NCI Yeast Anticancer Drug Screen. Data for the wt2 strain (AID 169);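 further: 0% = growth of vehicle-treated yeast cultures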; conditions: S. cerevisiae wt2 strain growth inhibition, stronger effect = higher value
Summary of the method: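 Treated yeast vs. vehicle-treated yeast: growth inhibition determined.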

[13] = NCI Yeast Anticancer Drug Screen. Data for the sgs1 strain (AID 173);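 further: 0% = growth of vehicle-only control cultures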; conditions: S. cerevisiae sgs1 mutant, stronger effect = higher value
Summary of the method: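 A genetically defined yeast mutant is incubated with the test compound, and its growth is compared to that of the same strain given vehicle.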

[14] = NCI Yeast Anticancer Drug Screen. Data for the mlh1 rad18 strain (AID 175); conditions: S. cerevisiae mlh1 rad18 strain growth inhibition, stronger effect = higher value
Summary of the method: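 Steps: expose repair-defective yeast to compound; measure growth; express inhibition against vehicle-treated controls.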

[15] = NCI Yeast Anticancer Drug Screen. Data for the rad18 strain (AID 177); conditions: S. cerevisiae rad18 mutant growth inhibition, stronger effect = higher value
Summary of the method: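 Measured value is growth inhibition of a yeast strain bearing a DNA repair alteration, referenced to vehicle-treated cells.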

[16] = at 5.0 µM (retest, dose inferred, filed as 0.5)
[17] = at 50.0 µM (retest, dose inferred, filed as 5.0)

Measured: growth inhibition

CC1=CC(=O)C=CC1=Nc1cc(Cl)c(O)c(Cl)c1
active: [1]; at 100.0 µM 92% | [2]; at 100.0 µM 93% | [3]; at 100.0 µM 70% | [4]; at 100.0 µM 94% | [5]; at 50.0 µM 81.4% | [5]; at 100.0 µM 91% | [6]; at 50.0 µM 79.3% | [6]; at 100.0 µM 93% | [7]; at 100.0 µM 89% | [8]; [17] 93% | [8]; at 50.0 µM 83.7% | [9]; at 100.0 µM 90% | [10]; [17] 94% | [10]; at 50.0 µM 77.2% | [11]; [17] 91% | [11]; at 50.0 µM 83% | [11]; at 100.0 µM 92% | [12]; at 100.0 µM 94% | [13]; at 100.0 µM 89% | [14]; at 50.0 µM 82% | [15]; at 100.0 µM 91%
inactive: [1]; at 1.2 µM -39% | [1]; at 3.7 µM -29% | [1]; at 11.0 µM 7% | [1]; at 33.0 µM 66% | [2]; at 1.2 µM -30% | [2]; at 3.7 µM -24% | [2]; at 11.0 µM -12% | [2]; at 33.0 µM 52% | [3]; at 1.2 µM -31% | [3]; at 3.7 µM -15% | [3]; at 11.0 µM -16% | [3]; at 33.0 µM 27% | [4]; at 1.2 µM -4% | [4]; at 3.7 µM 4% | [4]; at 11.0 µM 9% | [4]; at 33.0 µM 40% | [5]; at 1.2 µM -2% | [5]; at 3.7 µM 8% | [5]; [16] 55% | [5]; at 11.0 µM 8% | [5]; at 33.0 µM 62% | [5]; [17] 53% | [6]; at 1.2 µM -21% | [6]; at 3.7 µM -16% | [6]; [16] 63% | [6]; at 11.0 µM -4% | [6]; at 33.0 µM 55% | [6]; [17] 48% | [7]; at 1.2 µM -43% | [7]; at 3.7 µM -31% | [7]; at 11.0 µM -30% | [7]; at 33.0 µM 38% | [8]; [16] -4% | [9]; at 1.2 µM -2% | [9]; at 3.7 µM -9% | [9]; at 11.0 µM 22% | [9]; at 33.0 µM 45% | [10]; [16] 48% | [11]; at 1.2 µM 7% | [11]; at 3.7 µM 11% | [11]; [16] 45% | [11]; at 11.0 µM 8% | [11]; at 33.0 µM 49% | [12]; at 1.2 µM -31% | [12]; at 3.7 µM -20% | [12]; at 11.0 µM -14% | [12]; at 33.0 µM 30% | [13]; at 1.2 µM -50% | [13]; at 3.7 µM -42% | [13]; at 11.0 µM -17% | [13]; at 33.0 µM 43% | [14]; [16] 40% | [14]; [17] 48% | [15]; at 1.2 µM -11% | [15]; at 3.7 µM -10% | [15]; at 11.0 µM -9% | [15]; at 33.0 µM 60%

COc1ccc(C(C)c2cc3c(cc2OC(C)O)OCO3)cc1 (stereo unspecified)
inactive: [1]; at 1.2 µM -2% | [1]; at 3.7 µM -3% | [1]; at 11.0 µM -1% | [1]; at 33.0 µM 1% | [2]; at 1.2 µM -2% | [2]; at 3.7 µM -3% | [2]; at 11.0 µM -4% | [2]; at 33.0 µM -4% | [3]; at 1.2 µM 0% | [3]; at 3.7 µM 15% | [3]; at 11.0 µM 15% | [3]; at 33.0 µM 33% | [3]; at 100.0 µM 36% | [4]; at 1.2 µM -3% | [4]; at 3.7 µM -2% | [4]; at 11.0 µM -3% | [4]; at 33.0 µM -2% | [5]; at 1.2 µM -6% | [5]; at 3.7 µM -46% | [5]; [16] 4% | [5]; at 11.0 µM 26% | [5]; at 33.0 µM 3% | [5]; [17] 11% | [5]; at 50.0 µM 18.8% | [6]; at 1.2 µM -3% | [6]; at 3.7 µM -2% | [6]; [16] 3% | [6]; at 11.0 µM -1% | [6]; at 33.0 µM -2% | [6]; [17] 31% | [6]; at 50.0 µM 0.2% | [7]; at 1.2 µM -1% | [7]; at 3.7 µM -2% | [7]; at 11.0 µM -1% | [7]; at 33.0 µM 4% | [7]; at 100.0 µM 69% | [8]; [16] 2% | [8]; [17] 37% | [8]; at 50.0 µM 58.5% | [9]; at 1.2 µM 4% | [9]; at 3.7 µM 1% | [9]; at 11.0 µM 2% | [9]; at 33.0 µM 1% | [9]; at 100.0 µM 38% | [10]; [16] 3% | [10]; [17] 1% | [10]; at 50.0 µM -31.5% | [11]; at 1.2 µM 0% | [11]; at 3.7 µM 6% | [11]; [16] 7% | [11]; at 11.0 µM 20% | [11]; at 33.0 µM 43% | [11]; [17] 52% | [11]; at 50.0 µM 25.4% | [11]; at 100.0 µM 64% | [12]; at 1.2 µM 3% | [12]; at 3.7 µM -1% | [12]; at 11.0 µM -2% | [12]; at 33.0 µM -2% | [12]; at 100.0 µM 32% | [13]; at 1.2 µM -3% | [13]; at 3.7 µM -1% | [13]; at 11.0 µM 5% | [13]; at 33.0 µM 25% | [14]; [16] -1% | [14]; [17] 52% | [14]; at 50.0 µM 50.6% | [15]; at 1.2 µM -2% | [15]; at 3.7 µM 4% | [15]; at 11.0 µM 7% | [15]; at 33.0 µM 18%
active: [1]; at 100.0 µM 89% | [2]; at 100.0 µM 88% | [4]; at 100.0 µM 95% | [5]; at 100.0 µM 96% | [6]; at 100.0 µM 87% | [13]; at 100.0 µM 92% | [15]; at 100.0 µM 90%
